From article PMC5540273 (PLoS ONE, 2017)

Legend:
Conditions in all cases: concentration: 1 μM, replicates: in singlicate; n = 1
MAPKAPK5 = test system: MAPKAPK5
MARK1 = test system: MARK1
MARK2 = test system: MARK2
MARK3 = test system: MARK3
MARK4 = test system: MARK4
MAST1 = test system: MAST1
MEK1 = test system: T1, MEK1
T1 construct: gene MAP2K1

MEK2 = test system: T2, MEK2
T2 construct: gene MAP2K2

MEK3 = test system: T3, MEK3
T3 construct: gene MAP2K3

MEK4 = test system: T4, MEK4
T4 construct: gene MAP2K4

MEK5 = test system: T5, MEK5
T5 construct: gene MAP2K5

MEK6 = test system: T6, MEK6
T6 construct: gene MAP2K6

MELK = test system: MELK
MERTK = test system: MERTK
MET = test system: MET
MINK = test system: T7, MINK
T7 construct: gene MINK1

MKK7 = test system: MKK7
MKNK1 = test system: MKNK1
MKNK2 = test system: MKNK2
MLCK = test system: T8, MLCK
T8 construct: gene MYLK3
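Also: KINOMEscan kinase panel screen.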

SMILES: Nc1cccc(-c2ccc3c(N)n[nH]c3c2)c1 [GSK2193613]
- %Inh (MAPKAPK5): 0%
- %Inh (MARK1): 0%
- %Inh (MARK2): 0%
- %Inh (MARK3): 0%
- %Inh (MARK4): 0%
- %Inh (MAST1): 0%
- %Inh (MEK1): 53%
- %Inh (MEK2): 39%
- %Inh (MEK3): 0%
- %Inh (MEK4): 12%
- %Inh (MEK5): 64%
- %Inh (MEK6): 0%
- %Inh (MELK): 0%
- %Inh (MERTK): 0%
- %Inh (MET): 6%
- %Inh (MINK): 73%
- %Inh (MKK7): 0%
- %Inh (MKNK1): 2%
- %Inh (MKNK2): 64%
- %Inh (MLCK): 95.4%

SMILES: COC(=O)Nc1nc2cc(Oc3ccc(NC(=O)Nc4cccc(SC)c4)cc3)ccc2[nH]1.Cl [GW697999]
- %Inh (MAPKAPK5): 0%
- %Inh (MARK1): 0%
- %Inh (MARK2): 0%
- %Inh (MARK3): 0%
- %Inh (MARK4): 9%
- %Inh (MAST1): 14%
- %Inh (MEK1): 0%
- %Inh (MEK2): 0%
- %Inh (MEK3): 0%
- %Inh (MEK4): 12%
- %Inh (MEK5): 55%
- %Inh (MEK6): 0%
- %Inh (MELK): 0%
- %Inh (MERTK): 89%
- %Inh (MET): 21%
- %Inh (MINK): 23%
- %Inh (MKK7): 0%
- %Inh (MKNK1): 32%
- %Inh (MKNK2): 65%
- %Inh (MLCK): 0%

SMILES: CN(C)CCOc1ccc(-c2cc(-c3ccc(Cl)c(O)c3)c(-c3ccncc3)[nH]2)cc1.Cl.Cl [SB-684387]
- %Inh (MAPKAPK5): 29%
- %Inh (MARK1): 0%
- %Inh (MARK2): 14%
- %Inh (MARK3): 14%
- %Inh (MARK4): 0%
- %Inh (MAST1): 52%
- %Inh (MEK1): 0%
- %Inh (MEK2): 35%
- %Inh (MEK3): 5%
- %Inh (MEK4): 10%
- %Inh (MEK5): 21%
- %Inh (MEK6): 0%
- %Inh (MELK): 15%
- %Inh (MERTK): 0%
- %Inh (MET): 43%
- %Inh (MINK): 36%
- %Inh (MKK7): 0%
- %Inh (MKNK1): 7%
- %Inh (MKNK2): 4%
- %Inh (MLCK): 13%

SMILES: Cc1ccc(O)cc1Nc1ccnc2ccc(C(C)(C)C)cc12 [GW856805]
- %Inh (MAPKAPK5): 0%
- %Inh (MARK1): 36%
- %Inh (MARK2): 20%
- %Inh (MARK3): 21%
- %Inh (MARK4): 37%
- %Inh (MAST1): 69%
- %Inh (MEK1): 17%
- %Inh (MEK2): 21%
- %Inh (MEK3): 67%
- %Inh (MEK4): 42%
- %Inh (MEK5): 86%
- %Inh (MEK6): 25%
- %Inh (MELK): 8%
- %Inh (MERTK): 46%
- %Inh (MET): 0%
- %Inh (MINK): 10%
- %Inh (MKK7): 40%
- %Inh (MKNK1): 0%
- %Inh (MKNK2): 30%
- %Inh (MLCK): 4%

SMILES: CCn1cnc2c(NCc3ccccc3)ncnc21 [SKF-96418]
- %Inh (MAPKAPK5): 0%
- %Inh (MARK1): 3%
- %Inh (MARK2): 0%
- %Inh (MARK3): 27%
- %Inh (MARK4): 14%
- %Inh (MAST1): 67%
- %Inh (MEK1): 20%
- %Inh (MEK2): 37%
- %Inh (MEK3): 40%
- %Inh (MEK4): 23%
- %Inh (MEK5): 38%
- %Inh (MEK6): 9%
- %Inh (MELK): 0%
- %Inh (MERTK): 0%
- %Inh (MET): 0%
- %Inh (MINK): 12%
- %Inh (MKK7): 17%
- %Inh (MKNK1): 0%
- %Inh (MKNK2): 0%
- %Inh (MLCK): 0%

SMILES: Cl.N#CCc1ccc(Nc2nccc(Nc3ccc(Oc4ccccc4)cc3)n2)cc1 [GW639905]
- %Inh (MAPKAPK5): 0%
- %Inh (MARK1): 0%
- %Inh (MARK2): 0%
- %Inh (MARK3): 0%
- %Inh (MARK4): 0%
- %Inh (MAST1): 0%
- %Inh (MEK1): 2%
- %Inh (MEK2): 12%
- %Inh (MEK3): 0%
- %Inh (MEK4): 22%
- %Inh (MEK5): 99.9%
- %Inh (MEK6): 0%
- %Inh (MELK): 0%
- %Inh (MERTK): 0%
- %Inh (MET): 0%
- %Inh (MINK): 0%
- %Inh (MKK7): 0%
- %Inh (MKNK1): 0%
- %Inh (MKNK2): 33%
- %Inh (MLCK): 0%

SMILES: Cc1cc(-c2ccnc(Nc3cccc(C#N)c3)n2)cc(C)c1O [GSK1440913]
- %Inh (MAPKAPK5): 0%
- %Inh (MARK1): 0%
- %Inh (MARK2): 0%
- %Inh (MARK3): 0%
- %Inh (MARK4): 0%
- %Inh (MAST1): 0%
- %Inh (MEK1): 0%
- %Inh (MEK2): 0%
- %Inh (MEK3): 89%
- %Inh (MEK4): 40%
- %Inh (MEK5): 23%
- %Inh (MEK6): 35%
- %Inh (MELK): 0%
- %Inh (MERTK): 42%
- %Inh (MET): 38%
- %Inh (MINK): 52%
- %Inh (MKK7): 36%
- %Inh (MKNK1): 2%
- %Inh (MKNK2): 2%
- %Inh (MLCK): 77%

SMILES: COc1cccc(CC(=O)N2CCc3cc(-c4cn(C)c5ncnc(N)c45)ccc32)c1 [GSK2608899]
- %Inh (MAPKAPK5): 0%
- %Inh (MARK1): 0%
- %Inh (MARK2): 0%
- %Inh (MARK3): 7%
- %Inh (MARK4): 0%
- %Inh (MAST1): 0%
- %Inh (MEK1): 39%
- %Inh (MEK2): 0%
- %Inh (MEK3): 0%
- %Inh (MEK4): 53%
- %Inh (MEK5): 99.7%
- %Inh (MEK6): 0%
- %Inh (MELK): 13%
- %Inh (MERTK): 75%
- %Inh (MET): 75%
- %Inh (MINK): 19%
- %Inh (MKK7): 0%
- %Inh (MKNK1): 9%
- %Inh (MKNK2): 14%
- %Inh (MLCK): 10%
